Measurements published in PubChem BioAssay AID602429 (Sanford-Burnham Center for Chemical Genomics, 2012).
The campaign covered roughly 360,000 compounds. About 1,200 (0.33%) were called active. Rule as the data show it: active = inhibition above about 37%; inactive = the rest. Shown is part of a subset that was picked to be rich in actives.

These compounds were tested against Small ubiquitin-related modifier 1 (Homo sapiens) (UniProt P63165) (assay: modulators of SUMO1 protein-protein interactions, primary screen, biochemical, uHTS (AID 602429)). Settings: SUMO1 binding to a labelled peptide, TR-FRET, 1 h; at 20 µM; stronger effect = higher value.
Chain of Small ubiquitin-related modifier 1 (Homo sapiens) (P63165 whole entry, looked up): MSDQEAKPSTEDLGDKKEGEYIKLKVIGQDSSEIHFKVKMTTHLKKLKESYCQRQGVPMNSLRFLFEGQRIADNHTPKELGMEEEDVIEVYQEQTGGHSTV
With `C=CC1=C(C(=O)O)N2C(=O)[C@@H](NC(=O)/C(=N/OCC(=O)O)c3csc(N)n3)[C@H]2SC1` the inhibition was 121% (active).
For `COc1cc(NC(=O)C2=CC(c3ccco3)=NS(=O)(=O)N2C)cc(OC)c1OC`, the inhibition was -26.3% (inactive).
In the case of `COc1ccc(S(=O)(=O)N2CCOCC2)c(C)c1C`, the inhibition was 0.744% (inactive).
With `O=C(O)C(c1ccccc1)N1C(=O)/C(=C\c2ccc(-c3cccc(Cl)c3)o2)SC1=S` (stereo unspecified) the inhibition was 75.9% (active).
In the case of `NC(=S)NN=C1CCCC(C(F)(F)F)C1` (stereo unspecified), the inhibition was -4.43% (inactive).
For `CCCCCCC(=O)Nc1nc(C)c(-c2csc(Nc3cccc(OC)c3)n2)s1`, the inhibition was 40.2% (active).
`CC(=O)c1c(C)[nH]c(C(=O)COC(=O)c2cccc(S(=O)(=O)N(C)c3ccccc3)c2)c1C` was tested, and the inhibition was 0.686% (inactive).
`CCCCc1nc(SCC(=O)Nc2nnc(C(C)C)s2)n[nH]1` was tested, and the inhibition was 4.69% (inactive).
`COc1cc(C2C3C(=O)N(c4ccccc4)C(=O)C3ON2c2ccccc2)ccc1O` (stereo unspecified) was tested, and the inhibition was 5.72% (inactive).
`Cn1c(=O)c2cc(S(=O)(=O)NCCC(=O)Nc3ccc(F)cc3F)ccc2n(C)c1=O` was tested, and the inhibition was -1.62% (inactive).
`CCN1C(=NCCc2cccnc2)N[C@@H](c2ccccc2)[C@H](C(=O)OC)[C@H]1C` was tested, and the inhibition was -3.87% (inactive).
For `CCN(CC)CCCNC(=O)c1cn(C)c2ccc(S(=O)(=O)N(C)C3CCCCC3)cc2c1=O`, the inhibition was 5.63% (inactive).
`COc1cc(OC)c(OC)cc1/C=N/Nc1ncnc2c1[nH]c1ccc(C)cc12` was tested, and the inhibition was 60.7% (active).
For `COc1ccc(CCNc2nc3ccc(C)cc3n3cnnc23)cc1OC`, the inhibition was 2.61% (inactive).
`COCOCCn1cc(CN2CCS(=O)(=O)N(Cc3ccc(-c4ccccc4)cc3)C(CC(C)C)C2=O)nn1` (stereo unspecified) was tested, and the inhibition was 3.98% (inactive).
In the case of `O=c1ccc2c(-c3ccccc3S(=O)(=O)O)c3ccc(O)c(O)c3oc-2c1O`, the inhibition was 48.2% (active).
In the case of `COc1ccc(-n2c(SCC(=O)NCc3cccs3)nnc2-c2ccoc2C)cc1`, the inhibition was -0.51% (inactive).
`C=CCCC(=O)Nc1nc(C)c(-c2csc(Nc3ccc(Cl)cc3)n2)s1` was tested, and the inhibition was 1.48% (inactive).
`Cn1c(SCC(=O)Nc2ccc(N3CCOCC3)cc2)nnc1C(F)(F)F` was tested, and the inhibition was 3.07% (inactive).
With `CC1CCN(C(=O)COC(=O)c2cc(=O)[nH]c3ccccc23)CC1` the inhibition was -34.7% (inactive).
In the case of `CCOc1ccc(NC(=O)c2ccc(NC(=O)CN3C(=O)C(=O)N(CC(C)C)C3=O)cc2)cc1`, the inhibition was 6.4% (inactive).
With `Cc1nc(-c2ccccc2)sc1-c1nc(-c2ccccc2)ncc1S(=O)(=O)c1ccccc1` the inhibition was 56.4% (active).
For `Nc1c(Cl)cc(S(N)(=O)=O)cc1S(N)(=O)=O`, the inhibition was -2.85% (inactive).
In the case of `O=C(CNC(=O)[C@@H]1Cc2ccccc2CN1)NC1CCCCC1`, the inhibition was 3.02% (inactive).
For `Clc1ccc(-n2nnnc2-c2cnc(-c3ccccn3)nc2-c2cccs2)cc1`, the inhibition was -11.8% (inactive).
`Cc1noc(C)c1-c1nc(CSc2ccc(Cl)cc2)no1` was tested, and the inhibition was 1.71% (inactive).
In the case of `Cc1c(Cl)cccc1NC(=O)CCC(=O)N/N=C/c1ccco1`, the inhibition was -6.83% (inactive).
In the case of `O=C(c1ccc2c(c1)OCCO2)C1CCN(S(=O)(=O)c2cccc(F)c2)CC1`, the inhibition was -0.625% (inactive).
With `O=C(NCc1ccco1)C(=O)c1cn(CC(=O)N2CCCCCC2)c2ccccc12` the inhibition was -6.74% (inactive).
For `CC/C=C/C(=O)N1CC2(CC(c3cccc(NC(=O)CC)c3)=NO2)C[C@H]1C(N)=O` (stereo partly specified), the inhibition was 0.0237% (inactive).
For `CC(C)C(C(=O)NCc1ccco1)N(CC1CCCO1)C(=O)CNS(=O)(=O)c1ccc(F)cc1` (stereo unspecified), the inhibition was 4.85% (inactive).
With `O=C(Nc1ccccc1)c1ccccc1NC(=O)C(F)(F)F` the inhibition was -1.22% (inactive).
`COc1ccc(C(=O)Nc2cc(C)c(NC(=O)c3ccccc3OC)cn2)cc1` was tested, and the inhibition was 40% (active).
With `CC(=O)c1c(OCC(=O)N(C)C2CCCCC2)ccc2c(C)cc(=O)oc12` the inhibition was 0.393% (inactive).
`O=C(Nc1cccnc1)c1ccc(Cl)cc1[N+](=O)[O-]` was tested, and the inhibition was -24.2% (inactive).
For `C#CC(C)(C)NC(=O)c1cnc(-c2ccccc2)nc1-c1ccccc1`, the inhibition was 1.04% (inactive).
For `CCCCn1c(N)c(N(CCOC)C(=O)c2cccc(S(=O)(=O)N3CCCCC3)c2)c(=O)[nH]c1=O`, the inhibition was 1.21% (inactive).
For `COc1ccc(-c2c(-c3ccc(OC)cc3O)nc(C)nc2C(F)(F)F)cc1`, the inhibition was 3.81% (inactive).
In the case of `CCCc1nc(-c2cc3cc(C)ccc3[nH]c2=O)no1`, the inhibition was -3.17% (inactive).
With `CCN1CCCC1CNC(=O)c1cc2c(=O)n(C)c3ccccc3c2n1C` (stereo unspecified) the inhibition was 46.4% (active).
`CN(C(=O)COC(=O)c1cc(=O)[nH]c2ccccc12)C1CCCCC1` was tested, and the inhibition was -17.9% (inactive).
For `O=C(Cn1cnc2c(nnn2Cc2ccc(F)cc2)c1=O)NCc1ccc2c(c1)OCO2`, the inhibition was 1.22% (inactive).
With `Cc1ccc(NC(=O)Cn2cccc2C2=NC(c3ccccc3)CO2)c(C)c1` (stereo unspecified) the inhibition was -4.14% (inactive).
`CCN1CCCC1CNC(=O)c1ccc2c(c1)NC(=O)/C(=C\c1ccccc1F)S2` (stereo unspecified) was tested, and the inhibition was -60.4% (inactive).
With `CCn1ncc(Br)c1C(=O)Nc1cc(C)ccc1F` the inhibition was 1.78% (inactive).
For `CCc1cc2cc(OC)ccc2nc1SCC(=O)Nc1cc(OC)c(OC)cc1C(=O)O`, the inhibition was 4.88% (inactive).
For `O=C(Cc1ccsc1)N1CCN(S(=O)(=O)c2cc(C(F)(F)F)cc(C(F)(F)F)c2)CC1`, the inhibition was 32.3% (inactive).
`Cc1cc(C)n2nc(C(=O)OC(C)C(=O)c3cc(C)c(C)cc3C)nc2n1` (stereo unspecified) was tested, and the inhibition was 1.78% (inactive).
`Cc1ccccc1C(=O)Nc1cccc(-c2nnc(SCC(=O)O)n2C)c1` was tested, and the inhibition was 3.31% (inactive).
`CCCNC(=O)c1cc(C2CCCN(C(=O)c3ccc4c(c3)CCO4)C2)on1` (stereo unspecified) was tested, and the inhibition was -2.48% (inactive).
In the case of `C=CC1=C(C(=O)O)N2C(=O)[C@@H](NC(=O)/C(=N\OCC(=O)O)c3csc(N)n3)[C@H]2SC1`, the inhibition was 56.1% (active).
In the case of `O=c1[nH]c2ccccc2s1`, the inhibition was 0.972% (inactive).
`O=C(NC1CCCCC1)c1ccc(CNc2c(N3CCOCC3)c(=O)c2=O)cc1` was tested, and the inhibition was -0.641% (inactive).
`CCCNC(=O)C1(C)CCN(C(=O)c2cc(F)ccc2C)C1` (stereo unspecified) was tested, and the inhibition was -2.78% (inactive).
For `COc1ccc(NC(=O)CN(C)C(=O)c2cc(C)oc2C)cc1`, the inhibition was -3.07% (inactive).
For `COC(=O)CNC(=O)c1ccc(OC2CCN(C(=O)C3CC3)CC2)cc1`, the inhibition was -0.596% (inactive).
In the case of `O=C(O)c1ccc(S(=O)(=O)c2ccccc2)s1`, the inhibition was 2.5% (inactive).
With `CCCS(=O)(=O)N1CCC(C(=O)NCCCN(C)Cc2ccccc2)CC1` the inhibition was 3.93% (inactive).
With `O=[N+]([O-])c1cc(Cl)cc(/C=N/NC(=S)Nc2cc(S(=O)(=O)N3CCOCC3)ccc2Cl)c1O` the inhibition was 36.3% (active).
With `O=C(CSc1nc(C2CC2)nc2ccccc12)Nc1cccc(O)c1` the inhibition was 45.7% (active).
For `C=Cc1ccc(C(=O)N2CCCC(CCC(=O)N3CCN(c4ccccn4)CC3)C2)cc1` (stereo unspecified), the inhibition was 58.2% (active).
`O=C(Nc1nnc(CCc2ccccc2)s1)C1CCCO1` (stereo unspecified) was tested, and the inhibition was 42.9% (active).
For `Cn1c(N)c(C(=O)COC(=O)/C=C/c2ccc(OC(F)F)cc2)c(=O)n(C)c1=O`, the inhibition was -2.46% (inactive).
In the case of `CCOc1ccc(-n2c(SCC(=O)Nc3cc(C(=O)O)ccc3Cl)nc3ccccc3c2=O)cc1`, the inhibition was 19.1% (inactive).
`C=C(Br)CN1CCN(CC(=C)Br)CC1` was tested, and the inhibition was 1.02% (inactive).
For `O=C(NCCCN1CCOCC1)c1ccccc1NS(=O)(=O)c1ccc(F)cc1`, the inhibition was 2.97% (inactive).
`CC(=O)c1c(C)[nH]c(C(=O)CN2C(=O)NC(C)(C)C2=O)c1C` was tested, and the inhibition was -2.31% (inactive).
In the case of `C=C(C)C(=O)Nc1cccc(C2=NOC3(C2)C[C@H](C(N)=O)N(C(=O)C(c2ccccc2)c2ccccc2)C3)c1` (stereo partly specified), the inhibition was 61.6% (active).
For `Cc1ccc(SC(CC(=O)c2ccc(C(C)(C)C)cc2)C(=O)O)cc1` (stereo unspecified), the inhibition was 1.42% (inactive).
`COc1ccc(Br)cc1/C=N/Nc1ccc(S(=O)(=O)Nc2ccccc2C(=O)O)cc1[N+](=O)[O-]` was tested, and the inhibition was 108% (active).
`CCn1c(O)c2ccc(C(=O)N=NC(=O)c3cccnc3)cc2c1O` was tested, and the inhibition was -19.8% (inactive).
`COc1ccccc1NC(=O)C1=C(C)Nc2nnnn2C1c1cccc(Br)c1` (stereo unspecified) was tested, and the inhibition was 43.5% (active).
For `COC(=O)c1sccc1NN1C(=O)c2ccccc2C1=O`, the inhibition was -2.44% (inactive).
`O=C(Nc1ccc(N2CCN(C(=O)c3cccs3)CC2)cc1)c1cccnc1Cl` was tested, and the inhibition was -1.91% (inactive).
For `OCCc1ccc(NCCc2ccco2)cc1`, the inhibition was 4% (inactive).
In the case of `O=C(COc1coc(CN2CCN(c3ccccc3)CC2)cc1=O)Nc1ccccc1F`, the inhibition was 0.279% (inactive).
`O=C(Cn1nnc(-c2ccccc2)n1)N/N=C/c1ccc(-c2ccc(Cl)cc2)o1` was tested, and the inhibition was 7.31% (inactive).
With `O=C(Nc1ccccc1C(=O)NCCCn1ccnc1)c1ccc(Cl)cc1Cl` the inhibition was -2.3% (inactive).
In the case of `OC(COc1ccc2c(c1)CCC2)CN1CCN(c2cccc(Cl)c2)CC1` (stereo unspecified), the inhibition was 0.823% (inactive).
For `O=C(Cn1cnc2ccccc21)N/N=C/c1ccco1`, the inhibition was -6.39% (inactive).
With `CC1(C)OC(=O)N2CCc3ccccc3C21C` (stereo unspecified) the inhibition was 3.74% (inactive).
For `CC(C)(C)NC(=O)C(c1ccco1)N(Cc1ccc2c(c1)OCO2)C(=O)Cn1nnc2ccccc21` (stereo unspecified), the inhibition was 1.87% (inactive).
With `COc1ccc2c(C)c(CCC(=O)NC3CC3)c(=O)oc2c1C` the inhibition was 1.06% (inactive).
In the case of `CCCC(C(=O)n1nc(C)cc1C)C(NS(=O)(=O)c1ccc(C)cc1)c1ccccc1` (stereo unspecified), the inhibition was -1.84% (inactive).
`Cc1ccc(NC(=S)NC(NC(=O)Cc2cccc3ccccc23)C(Cl)(Cl)Cl)cc1` (stereo unspecified) was tested, and the inhibition was 0.772% (inactive).
With `COc1cccc(-c2cc3nc4c(c(N5CCC6(CC5)OCCO6)n3n2)CCCC4)c1` the inhibition was 1.23% (inactive).
For `COCCOC(=O)c1c(C)oc2cc(Br)c(OCC(N)=O)cc12`, the inhibition was -1.35% (inactive).
With `CCCn1c(N)c(C(=O)CSc2nnc3n2CCCCC3)c(=O)[nH]c1=O` the inhibition was 8.44% (inactive).
In the case of `OCCC1CN(Cc2cnc(-c3ccccc3)s2)CCN1CCc1ccccc1` (stereo unspecified), the inhibition was -2.45% (inactive).
With `COc1ccc(Cl)cc1NC(=O)CCS(=O)(=O)c1ccc(Br)cc1` the inhibition was 71% (active).
With `COc1ccc(C)cc1NC(=O)NCCCCc1ccccc1` the inhibition was 3.9% (inactive).
